# In publication PMC7862700, “An all-to-all approach to the identification of sequence-specific readers for epigenetic DNA modifications on cytosine”:
# Assays:
# Assay in all cases: DAPPL (digital affinity profiling via proximity ligation, sequencing); 10 mM Tris-HCl pH 7.5, 50 mM NaCl, 1 mM DTT, 4% glycerol, room temperature, 30 min; GST-TFs on glutathione beads, 16-mer random dsDNA library, 0.1% formaldehyde crosslink after washing; high values mean tight binding
# FEV = biological target: T1, FEV (Homo sapiens, UniProt Q99581 1-238); conditions: protein: recombinant; tags: N-terminal GST; dsDNA, one strand shown
# T1 sequence: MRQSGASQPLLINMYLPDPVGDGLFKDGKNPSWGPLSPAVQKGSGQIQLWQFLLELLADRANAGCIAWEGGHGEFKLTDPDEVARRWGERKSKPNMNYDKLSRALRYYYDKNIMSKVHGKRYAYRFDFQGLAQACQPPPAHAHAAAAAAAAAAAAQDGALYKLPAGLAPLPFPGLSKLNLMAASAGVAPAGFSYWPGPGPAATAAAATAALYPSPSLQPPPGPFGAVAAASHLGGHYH
# Procedure, shortened: (§1)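 The binding signal reported is, for every hexamer, its read frequency for a factor over its read frequency for the tag-only sample. Reads came from pools of yeast-expressed, GST-fused human transcription factors on glutathione beads, barcoded with DNA and mixed with that sample, which were incubated with 200 nmole of a random double-stranded 16-mer DNA library in Tris/NaCl/DTT/glycerol buffer at room temperature for 30 min. After washing, the pools were crosslinked with 0.1% formaldehyde, proximity-ligated with BsaI/T4 ligase for 1 h at 37 °C, PCR-amplified and sequenced on an Illumina NextSeq500.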
# ETV5 = ETV5 (Homo sapiens, UniProt P41161 1-510); conditions: protein: recombinant; tags: N-terminal GST; dsDNA, one strand shown
# Procedure, shortened: as §1
# HSF1 = HSF1 (Homo sapiens, UniProt Q00613 1-529); conditions: protein: recombinant; tags: N-terminal GST; chain copies: 3; dsDNA, one strand shown
# Procedure, shortened: as §1
# SPIC = biological target: T2, SPIC (Homo sapiens, UniProt Q8N5J4 1-248); conditions: protein: recombinant; tags: N-terminal GST; dsDNA, one strand shown
# T2 sequence: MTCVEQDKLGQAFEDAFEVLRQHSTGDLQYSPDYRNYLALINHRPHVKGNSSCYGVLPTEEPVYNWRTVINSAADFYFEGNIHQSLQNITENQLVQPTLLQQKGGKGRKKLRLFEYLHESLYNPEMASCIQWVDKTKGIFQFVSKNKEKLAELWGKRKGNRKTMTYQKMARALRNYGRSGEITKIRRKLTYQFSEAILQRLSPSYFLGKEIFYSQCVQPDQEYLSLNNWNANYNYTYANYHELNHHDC
# Procedure, shortened: as §1
# ELF4 = ELF4 (Homo sapiens, UniProt Q99607 1-663); conditions: protein: recombinant; tags: N-terminal GST; dsDNA, one strand shown
# Procedure, shortened: as §1
# ELK4 = biological target: T3, ELK4 (Homo sapiens, UniProt P28324-2 1-405); conditions: protein: recombinant; tags: N-terminal GST; dsDNA, one strand shown
# T3 sequence: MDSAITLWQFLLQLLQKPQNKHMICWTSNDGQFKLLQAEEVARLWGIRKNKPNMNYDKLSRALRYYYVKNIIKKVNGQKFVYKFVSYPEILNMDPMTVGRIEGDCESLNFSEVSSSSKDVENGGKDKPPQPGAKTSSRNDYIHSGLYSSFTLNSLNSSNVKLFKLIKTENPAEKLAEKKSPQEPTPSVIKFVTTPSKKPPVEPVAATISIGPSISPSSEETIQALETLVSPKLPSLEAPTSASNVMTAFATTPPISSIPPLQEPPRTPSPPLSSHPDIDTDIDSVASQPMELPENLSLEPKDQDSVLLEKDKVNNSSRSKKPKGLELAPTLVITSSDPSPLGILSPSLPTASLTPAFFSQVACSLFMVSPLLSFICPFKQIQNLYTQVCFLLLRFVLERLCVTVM
# Procedure, shortened: as §1
# ETV2 = biological target: T4, ETV2 (Homo sapiens, UniProt O00321 1-342); conditions: protein: recombinant; tags: N-terminal GST; dsDNA, one strand shown
# T4 sequence: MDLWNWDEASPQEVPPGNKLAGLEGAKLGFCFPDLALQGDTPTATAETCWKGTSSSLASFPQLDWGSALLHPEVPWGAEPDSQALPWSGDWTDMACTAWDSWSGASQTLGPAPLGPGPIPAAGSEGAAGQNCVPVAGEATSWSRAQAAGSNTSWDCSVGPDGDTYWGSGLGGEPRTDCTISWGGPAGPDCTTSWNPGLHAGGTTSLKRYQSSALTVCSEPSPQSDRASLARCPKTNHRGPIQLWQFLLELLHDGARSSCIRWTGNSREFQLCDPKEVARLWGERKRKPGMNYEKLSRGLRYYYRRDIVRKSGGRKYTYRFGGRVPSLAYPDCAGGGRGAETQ
# Procedure, shortened: as §1
# ELF3 = biological target: T5, ELF3 (Homo sapiens, UniProt P78545 1-371); conditions: protein: recombinant; tags: N-terminal GST; dsDNA, one strand shown
# T5 sequence: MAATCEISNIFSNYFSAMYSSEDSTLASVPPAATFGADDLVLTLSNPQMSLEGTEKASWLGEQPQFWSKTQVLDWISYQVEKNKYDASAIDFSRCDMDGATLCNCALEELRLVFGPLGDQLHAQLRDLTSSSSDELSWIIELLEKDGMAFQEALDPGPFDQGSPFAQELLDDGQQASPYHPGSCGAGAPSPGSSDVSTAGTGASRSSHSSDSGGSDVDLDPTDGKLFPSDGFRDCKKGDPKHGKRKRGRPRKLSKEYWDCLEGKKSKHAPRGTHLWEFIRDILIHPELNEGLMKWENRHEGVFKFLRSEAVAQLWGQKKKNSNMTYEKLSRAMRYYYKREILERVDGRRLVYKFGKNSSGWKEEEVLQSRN
# Procedure, shortened: as §1
# ETV1 = ETV1 (Homo sapiens, UniProt P50549 1-477); conditions: protein: recombinant; tags: N-terminal GST; dsDNA, one strand shown
# Procedure, shortened: as §1
# ERF = biological target: T6, ERF (Homo sapiens, UniProt P50548 1-548); conditions: protein: recombinant; tags: N-terminal GST; dsDNA, one strand shown
# T6 sequence: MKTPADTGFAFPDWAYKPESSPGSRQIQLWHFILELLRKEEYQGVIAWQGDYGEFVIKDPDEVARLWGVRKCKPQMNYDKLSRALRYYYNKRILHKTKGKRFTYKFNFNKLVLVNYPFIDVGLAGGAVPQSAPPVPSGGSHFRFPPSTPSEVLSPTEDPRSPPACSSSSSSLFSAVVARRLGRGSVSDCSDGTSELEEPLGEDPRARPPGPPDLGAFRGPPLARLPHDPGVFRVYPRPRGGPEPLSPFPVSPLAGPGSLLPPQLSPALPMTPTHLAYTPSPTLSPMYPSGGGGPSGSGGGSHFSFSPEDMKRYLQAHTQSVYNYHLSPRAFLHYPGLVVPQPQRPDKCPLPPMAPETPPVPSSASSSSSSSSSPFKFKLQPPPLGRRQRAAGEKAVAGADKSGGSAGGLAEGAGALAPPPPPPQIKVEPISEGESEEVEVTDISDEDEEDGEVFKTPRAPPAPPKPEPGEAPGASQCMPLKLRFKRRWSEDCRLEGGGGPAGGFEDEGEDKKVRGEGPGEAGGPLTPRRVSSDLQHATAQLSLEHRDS
# Procedure, shortened: as §1
# ETV3L = biological target: T7, ETV3L (Homo sapiens, UniProt Q6ZN32 1-361); conditions: protein: recombinant; tags: N-terminal GST; dsDNA, one strand shown
# T7 sequence: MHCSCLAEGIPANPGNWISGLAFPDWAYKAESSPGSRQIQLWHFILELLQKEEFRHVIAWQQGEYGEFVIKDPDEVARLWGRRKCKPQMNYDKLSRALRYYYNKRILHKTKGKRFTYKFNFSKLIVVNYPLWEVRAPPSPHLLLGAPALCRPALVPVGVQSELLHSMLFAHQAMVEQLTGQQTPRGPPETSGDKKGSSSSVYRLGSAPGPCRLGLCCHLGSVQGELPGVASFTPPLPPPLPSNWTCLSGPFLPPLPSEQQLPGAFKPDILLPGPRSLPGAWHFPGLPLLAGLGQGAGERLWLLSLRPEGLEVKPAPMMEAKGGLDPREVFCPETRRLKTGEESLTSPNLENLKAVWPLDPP
# Procedure, shortened: as §1
# ETS2 = biological target: T8, ETS2 (Homo sapiens, UniProt P15036 1-469); conditions: protein: recombinant; tags: N-terminal GST; dsDNA, one strand shown
# T8 sequence: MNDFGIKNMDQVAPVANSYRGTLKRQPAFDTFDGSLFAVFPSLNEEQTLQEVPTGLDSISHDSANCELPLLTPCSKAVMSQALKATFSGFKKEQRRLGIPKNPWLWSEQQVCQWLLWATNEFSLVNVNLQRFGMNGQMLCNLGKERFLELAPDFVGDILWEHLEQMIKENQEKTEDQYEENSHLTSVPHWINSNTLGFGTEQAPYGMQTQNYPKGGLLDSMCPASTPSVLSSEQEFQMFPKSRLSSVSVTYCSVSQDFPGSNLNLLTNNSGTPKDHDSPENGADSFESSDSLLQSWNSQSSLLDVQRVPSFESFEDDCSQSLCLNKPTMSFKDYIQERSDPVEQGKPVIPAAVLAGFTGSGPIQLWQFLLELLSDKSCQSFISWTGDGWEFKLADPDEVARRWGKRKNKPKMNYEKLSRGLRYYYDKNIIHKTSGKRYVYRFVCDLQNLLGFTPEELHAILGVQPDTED
# Procedure, shortened: as §1
# SPDEF = biological target: T9, SPDEF (Homo sapiens, UniProt O95238 1-335); conditions: protein: recombinant; tags: N-terminal GST; dsDNA, one strand shown
# T9 sequence: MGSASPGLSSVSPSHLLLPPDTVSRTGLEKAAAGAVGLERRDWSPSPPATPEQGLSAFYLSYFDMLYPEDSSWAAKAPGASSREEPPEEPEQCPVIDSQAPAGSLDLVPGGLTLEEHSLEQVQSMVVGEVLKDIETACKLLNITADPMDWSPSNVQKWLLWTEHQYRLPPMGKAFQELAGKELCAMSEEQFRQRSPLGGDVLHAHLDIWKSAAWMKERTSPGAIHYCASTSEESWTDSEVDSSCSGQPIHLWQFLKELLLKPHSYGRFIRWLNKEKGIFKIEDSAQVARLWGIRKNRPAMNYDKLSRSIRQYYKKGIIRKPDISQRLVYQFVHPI
# Procedure, shortened: as §1
# ETV7 = biological target: T10, ETV7 (Homo sapiens, UniProt Q9Y603 1-341); conditions: protein: recombinant; tags: N-terminal GST; dsDNA, one strand shown
# T10 sequence: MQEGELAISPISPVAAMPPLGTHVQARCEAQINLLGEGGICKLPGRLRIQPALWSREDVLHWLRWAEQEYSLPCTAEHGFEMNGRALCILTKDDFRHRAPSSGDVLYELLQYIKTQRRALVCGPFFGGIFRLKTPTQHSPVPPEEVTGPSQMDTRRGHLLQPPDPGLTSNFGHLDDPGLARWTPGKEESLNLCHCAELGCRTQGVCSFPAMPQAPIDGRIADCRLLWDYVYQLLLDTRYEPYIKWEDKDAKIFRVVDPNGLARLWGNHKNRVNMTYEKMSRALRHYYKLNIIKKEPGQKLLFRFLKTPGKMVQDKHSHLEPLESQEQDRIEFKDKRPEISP
# Procedure, shortened: as §1
# ELF5 = biological target: T11, ELF5 (Homo sapiens, UniProt Q9UKW6-2 1-255); conditions: protein: recombinant; tags: N-terminal GST; dsDNA, one strand shown
# T11 sequence: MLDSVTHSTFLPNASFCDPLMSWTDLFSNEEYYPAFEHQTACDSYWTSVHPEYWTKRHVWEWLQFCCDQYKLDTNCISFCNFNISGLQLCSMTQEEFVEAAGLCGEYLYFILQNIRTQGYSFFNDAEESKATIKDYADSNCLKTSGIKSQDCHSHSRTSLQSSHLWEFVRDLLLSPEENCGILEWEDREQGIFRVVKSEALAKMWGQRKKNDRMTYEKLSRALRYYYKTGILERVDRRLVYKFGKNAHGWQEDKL
# Procedure, shortened: as §1
# ETV3 = biological target: T12, ETV3 (Homo sapiens, UniProt P41162-2 1-143); conditions: protein: recombinant; tags: N-terminal GST; dsDNA, one strand shown
# T12 sequence: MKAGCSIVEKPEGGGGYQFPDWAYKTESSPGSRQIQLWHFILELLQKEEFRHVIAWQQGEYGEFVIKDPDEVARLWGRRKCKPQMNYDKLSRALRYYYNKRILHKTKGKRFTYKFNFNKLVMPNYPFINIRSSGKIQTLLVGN
# Procedure, shortened: as §1
# ETV6 = ETV6 (Homo sapiens, UniProt P41212 1-452); conditions: protein: recombinant; tags: N-terminal GST; dsDNA, one strand shown
# Procedure, shortened: as §1
# Chain of ETV1 (P50549 whole entry): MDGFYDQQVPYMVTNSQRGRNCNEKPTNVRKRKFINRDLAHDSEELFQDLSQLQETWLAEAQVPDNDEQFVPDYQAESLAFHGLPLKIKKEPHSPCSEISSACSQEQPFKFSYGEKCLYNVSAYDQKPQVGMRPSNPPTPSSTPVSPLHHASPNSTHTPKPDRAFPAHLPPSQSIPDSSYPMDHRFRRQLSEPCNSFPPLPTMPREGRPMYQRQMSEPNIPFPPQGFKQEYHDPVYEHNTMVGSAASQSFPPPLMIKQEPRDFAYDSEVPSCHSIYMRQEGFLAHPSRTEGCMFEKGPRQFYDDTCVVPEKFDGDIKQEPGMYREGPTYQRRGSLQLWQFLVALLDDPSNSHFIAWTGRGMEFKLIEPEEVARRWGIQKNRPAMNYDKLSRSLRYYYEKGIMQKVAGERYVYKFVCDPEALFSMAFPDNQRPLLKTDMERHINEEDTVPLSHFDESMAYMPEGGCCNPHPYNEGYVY
# Chain of HSF1 (Q00613 whole entry): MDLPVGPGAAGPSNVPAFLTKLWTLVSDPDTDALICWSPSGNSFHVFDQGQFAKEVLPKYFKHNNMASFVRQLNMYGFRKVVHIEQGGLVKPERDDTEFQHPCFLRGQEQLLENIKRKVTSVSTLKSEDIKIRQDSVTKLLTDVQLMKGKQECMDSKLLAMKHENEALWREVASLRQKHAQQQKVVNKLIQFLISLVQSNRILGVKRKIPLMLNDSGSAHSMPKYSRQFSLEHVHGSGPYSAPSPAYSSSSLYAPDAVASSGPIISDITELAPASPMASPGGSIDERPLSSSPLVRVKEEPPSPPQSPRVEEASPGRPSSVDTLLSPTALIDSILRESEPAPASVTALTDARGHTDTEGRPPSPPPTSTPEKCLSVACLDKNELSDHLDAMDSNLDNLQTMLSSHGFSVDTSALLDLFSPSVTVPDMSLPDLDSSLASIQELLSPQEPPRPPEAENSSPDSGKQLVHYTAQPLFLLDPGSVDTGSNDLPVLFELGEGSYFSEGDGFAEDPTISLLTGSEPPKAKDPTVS
# Chain of ETV6 (P41212 whole entry): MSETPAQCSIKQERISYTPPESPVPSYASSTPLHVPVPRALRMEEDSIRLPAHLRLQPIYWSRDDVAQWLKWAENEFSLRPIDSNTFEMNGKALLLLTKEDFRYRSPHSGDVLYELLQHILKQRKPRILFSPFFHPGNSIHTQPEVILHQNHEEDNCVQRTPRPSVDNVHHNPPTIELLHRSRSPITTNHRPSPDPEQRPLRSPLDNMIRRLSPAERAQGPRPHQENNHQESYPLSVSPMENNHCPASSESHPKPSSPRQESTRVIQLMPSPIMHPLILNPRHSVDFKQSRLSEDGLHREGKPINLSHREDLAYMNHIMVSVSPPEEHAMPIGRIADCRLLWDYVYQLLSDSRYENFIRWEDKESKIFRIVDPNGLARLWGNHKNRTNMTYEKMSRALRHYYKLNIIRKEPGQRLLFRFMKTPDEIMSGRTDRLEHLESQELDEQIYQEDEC
# Chain of ETV5 (P41161 whole entry): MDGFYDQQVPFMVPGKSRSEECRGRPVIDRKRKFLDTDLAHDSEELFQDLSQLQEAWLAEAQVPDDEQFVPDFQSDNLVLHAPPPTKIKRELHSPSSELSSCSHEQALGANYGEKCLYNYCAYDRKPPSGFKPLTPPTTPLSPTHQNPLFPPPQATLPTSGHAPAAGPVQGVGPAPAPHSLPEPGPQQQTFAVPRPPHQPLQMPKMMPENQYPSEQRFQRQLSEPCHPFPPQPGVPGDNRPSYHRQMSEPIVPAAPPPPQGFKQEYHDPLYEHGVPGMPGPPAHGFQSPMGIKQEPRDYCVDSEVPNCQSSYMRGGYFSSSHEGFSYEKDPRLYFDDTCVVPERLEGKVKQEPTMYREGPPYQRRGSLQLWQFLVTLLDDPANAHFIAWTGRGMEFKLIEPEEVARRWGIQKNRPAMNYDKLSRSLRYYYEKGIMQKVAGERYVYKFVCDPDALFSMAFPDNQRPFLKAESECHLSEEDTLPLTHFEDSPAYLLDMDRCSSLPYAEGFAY
# Chain of ELF4 (Q99607 whole entry): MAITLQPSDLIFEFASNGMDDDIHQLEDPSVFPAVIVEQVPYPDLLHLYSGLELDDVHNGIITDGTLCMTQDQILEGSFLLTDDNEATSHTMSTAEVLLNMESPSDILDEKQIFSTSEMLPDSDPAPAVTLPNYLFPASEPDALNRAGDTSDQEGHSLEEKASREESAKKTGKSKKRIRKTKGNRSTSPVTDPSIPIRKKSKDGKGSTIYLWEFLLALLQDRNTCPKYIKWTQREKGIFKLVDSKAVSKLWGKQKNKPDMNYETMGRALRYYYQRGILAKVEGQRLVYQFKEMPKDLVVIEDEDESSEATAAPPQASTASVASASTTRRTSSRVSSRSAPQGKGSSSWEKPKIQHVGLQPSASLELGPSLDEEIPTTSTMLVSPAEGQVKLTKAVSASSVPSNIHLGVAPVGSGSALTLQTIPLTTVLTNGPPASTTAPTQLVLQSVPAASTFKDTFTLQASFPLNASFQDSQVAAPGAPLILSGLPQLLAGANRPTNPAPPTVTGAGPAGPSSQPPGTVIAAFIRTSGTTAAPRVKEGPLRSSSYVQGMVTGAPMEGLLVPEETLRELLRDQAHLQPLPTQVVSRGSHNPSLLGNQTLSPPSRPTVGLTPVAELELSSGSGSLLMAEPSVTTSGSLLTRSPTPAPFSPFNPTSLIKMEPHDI
sequence,measurement,setting,value
CAACGA,binding signal,FEV,"1.01 fold enrichment (6-mer frequency, TF over GST control)"
same,binding signal,ETV5,"1.02 fold enrichment (6-mer frequency, TF over GST control)"
same,binding signal,HSF1,"1 fold enrichment (6-mer frequency, TF over GST control)"
same,binding signal,SPIC,"1.1 fold enrichment (6-mer frequency, TF over GST control)"
same,binding signal,ELF4,"1.1 fold enrichment (6-mer frequency, TF over GST control)"
same,binding signal,ELK4,"1.14 fold enrichment (6-mer frequency, TF over GST control)"
same,binding signal,ETV2,"1.01 fold enrichment (6-mer frequency, TF over GST control)"
same,binding signal,ELF3,"1.08 fold enrichment (6-mer frequency, TF over GST control)"
same,binding signal,ETV1,"1 fold enrichment (6-mer frequency, TF over GST control)"
same,binding signal,ERF,"1.05 fold enrichment (6-mer frequency, TF over GST control)"
same,binding signal,ETV3L,"1.08 fold enrichment (6-mer frequency, TF over GST control)"
same,binding signal,ETS2,"1.11 fold enrichment (6-mer frequency, TF over GST control)"
same,binding signal,SPDEF,"1.01 fold enrichment (6-mer frequency, TF over GST control)"
same,binding signal,ETV7,"1.05 fold enrichment (6-mer frequency, TF over GST control)"
same,binding signal,ELF5,"1.01 fold enrichment (6-mer frequency, TF over GST control)"
same,binding signal,ETV3,"1.07 fold enrichment (6-mer frequency, TF over GST control)"
same,binding signal,ETV6,"1.04 fold enrichment (6-mer frequency, TF over GST control)"
